From PubChem BioAssay
TbPYK inhibitor: qHTS of Trypanosoma Brucei Inhibitors. 0.12% of 410,000 active. TbPYK enzyme, Kinase-Glo Plus ATP luminescence, 45 min. Potency, µM (top dose mostly 76.8 µM), for the others: top-dose activity, negative = inhibition, usual class: inhibitors. pyruvate kinase (Trypanosoma brucei), Q57TT1. AID 624173, 2012; further: on the % scale 0 is the no-effect control and ±100 the full control effect; nearly all actives have a fitted effect of over 50% in size
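TbPYK + substrate in 50 mM TEA pH 7.2, 100 mM KCl, 10 mM MgCl2, 0.05% BSA, 0.01% Tween-20; cpd pinned; ADP 130 uM final; 45 min RT; Kinase-Glo Plus 10 min; luminescence endpoint.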
AmpC inh detg: qHTS Inhibitors of AmpC Beta-Lactamase (assay with detergent). AmpC hydrolysis of nitrocefin, absorbance 480 nm, 0.01% Triton. 0.041% of 370,000 active. Potency, µM (titrated, usually from 114 µM), for the others: at the top dose activity change, negative = inhibition, actives largely listed as inhibitors;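 further: 0% = no-compound wells and -100% = no-enzyme wells; nearly all actives have a fitted effect of over 25% in size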
Target sequence (P00811 whole entry, looked up): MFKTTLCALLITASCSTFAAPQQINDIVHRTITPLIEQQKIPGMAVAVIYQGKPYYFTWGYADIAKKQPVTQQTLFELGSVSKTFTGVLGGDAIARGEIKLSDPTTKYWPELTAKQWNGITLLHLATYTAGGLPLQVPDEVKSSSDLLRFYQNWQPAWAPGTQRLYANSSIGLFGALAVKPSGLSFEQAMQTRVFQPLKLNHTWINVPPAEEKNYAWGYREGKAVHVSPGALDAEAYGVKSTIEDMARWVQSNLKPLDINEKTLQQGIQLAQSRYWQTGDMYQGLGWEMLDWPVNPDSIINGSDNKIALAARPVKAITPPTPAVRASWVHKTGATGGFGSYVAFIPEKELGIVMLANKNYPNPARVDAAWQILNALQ
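AmpC (5.3 nM in the dispensed reagent) in 20 mM phosphate pH 7.0 with 0.01% (detergent screen) or 0.0001% Triton X-100 was preincubated with compounds for 15 min at room temperature. Nitrocefin was then added from an 800 uM solution, and hydrolysis was followed at 480 nm.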
AmpC no deterg: qHTS Inhibitors of AmpC Beta-Lactamase (assay without detergent). AmpC nitrocefin hydrolysis, absorbance 480 nm, 0.0001% Triton. Potency, µM (doses to about 57.1 µM), without a hit: at the highest dose activity change, negative = inhibition, actives largely listed as inhibitors. P00811. 0.52% of 330,000 active;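 further: plate controls were no compound for no effect and no enzyme for full effect; nearly all actives have a fitted effect of over 20% in size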
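20 mM phosphate pH 7.0 + 0.01% (detergent screen) or 0.0001% Triton X-100; 5.3 nM AmpC reagent; cpd preinc 15 min RT; nitrocefin (800 uM stock) to start; A480 q20 s × 4 min; Activity was normalised to no-enzyme and no-compound control wells.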
Sm TGR inh: qHTS Assay for the Inhibitors of Schistosoma Mansoni Peroxiredoxins. Schistosoma mansoni thioredoxin glutathione reductase (TGR), Q962Y6. purified TGR, DTNB reduction, TNB absorbance 405 nm. Potency, µM (highest dose often 114 µM), inactives show at the top dose activity change, negative = inhibition, hits mostly inhibitors. 3% of 360,000 active; further: on the % scale 0 is the no-effect control and ±100 the full control effect; nearly all actives have a fitted effect of over 60% in size
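First, TGR (20 nM dispensed) and NADPH were mixed with compound. Second, a 15 min room-temperature incubation followed. Third, further NADPH and then DTNB were added to start the reaction. Finally, TNB absorbance was monitored kinetically.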
SARS PLpro yeast: qHTS of Yeast-based Assay for SARS-CoV PLP. S. cerevisiae expressing SARS-CoV PLpro, growth rescue. Potency, µM (top dose mostly 32.9 µM), for inactives: at the top dose activity, positive = growth rescue, hits mostly activators. 0.19% of 330,000 active. AID 485353, 2010; calls by dose curve; further: 0% is about no effect; nearly all actives have a fitted effect of over 55% in size
RE007 growth inh: qHTS Assay for Inhibitors of the HIV-1 protein Vpr | S. pombe RE007 Vpr strain, BacTiter-Glo ATP luminescence, 24 h | Potency, µM (series often up to 92.2 µM), for inactives: at the top dose activity change, negative = less growth, most hits filed as inhibitors | 0.21% of 360,000 active; active means well fitted falling curve with a large enough effect; inconclusive means small, poorly fitted or top-dose-only effect; inactive means no such curve, though single readings can be large or run the other way; further: on the % scale 0 is the no-effect control and ±100 the full control effect; nearly all actives have a fitted effect of over 50% in size
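Fission yeast strain RE007, carrying one chromosomally integrated HIV-1 vpr copy, was seeded at OD 0.01 in PMG+AL medium with 23 nL pinned compound. After 24 h at 30 °C and 99% humidity, viability was read by BacTiter-Glo luminescence.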
* hit, by the source's call. Shown are actives, neighbours in structure and some others; about 3.3% of the full set was active somewhere. Unless noted, the call rests on the fitted dose curve; in most records, active means well fitted curve in the direction sought with a large enough effect; inconclusive means small, poorly fitted or top-dose-only effect, or another doubt; inactive means no such curve, though single readings can be large; an effect the other way counts as inactive or inconclusive. Potency means the concentration at half of the fitted maximal effect.

How did O=C(c1ccc(CS(=O)c2ccccc2Cl)o1)N1CCN(c2ccccc2)CC1 (stereo not given) do in these assays?
TbPYK inhibitor: 3.7%; AmpC inh detg: 5.1%; AmpC no deterg: 106.5%; Sm TGR inh: -24.7%; SARS PLpro yeast: 2.9%; RE007 growth inh: -3.5%

Results for COc1cccc(C2CC(c3ccccc3C)n3nc(N)nc3N2)c1 (stereo not given) ?
TbPYK inhibitor: -3.3%; AmpC inh detg: inconclusive; AmpC no deterg: 2.82µM*; Sm TGR inh: 3.9%; SARS PLpro yeast: 8.2%; RE007 growth inh: 12.3%

Results for CCc1ccc(N(CC)C(=O)c2cc3c(=O)oc4ccc(C)cc4c3s2)cc1 ?
TbPYK inhibitor: -0.3%; AmpC inh detg: -8.1%; Sm TGR inh: -0.3%

Results for Cc1ccc2c(c1)c(=O)c(C(=O)c1ccncc1)cn2CC(=O)Nc1c(C)cccc1C ?
TbPYK inhibitor: 2.5%; AmpC inh detg: 25.3%; Sm TGR inh: -7.1%

How did CCCCn1c(-c2csc(CCC)c2)n[nH]c1=S do in these assays?
TbPYK inhibitor: inconclusive; AmpC inh detg: 8.6%; AmpC no deterg: -11.0%; Sm TGR inh: 6.5%; SARS PLpro yeast: -4.7%; RE007 growth inh: 5.9%

How did COc1ccc(Br)cc1C(=O)Nc1cccc2ccc(C)nc12 do in these assays?
TbPYK inhibitor: -2.6%; AmpC inh detg: -5.1%; Sm TGR inh: -0.5%

How did COc1cccc(NC(=O)CCN2CCN(CCO)CC2)c1 do in these assays?
TbPYK inhibitor: -8.4%; AmpC inh detg: 1.4%; Sm TGR inh: 1.4%

Results for Cc1cccc(Oc2ncnc3onc(C)c23)c1 ?
TbPYK inhibitor: -6.9%; AmpC inh detg: -0.5%; AmpC no deterg: 0.794µM*; Sm TGR inh: 2.9%; SARS PLpro yeast: 4.0%; RE007 growth inh: -12.4%

How did COc1cccc(-c2nnc(SCC(=O)NC3CCCCC3)o2)c1 do in these assays?
TbPYK inhibitor: -6.5%; AmpC inh detg: -10.9%; Sm TGR inh: 10.0%

Results for O=C(CCN1C(=O)S/C(=C\c2cccs2)C1=O)NC1=NCCS1 ?
TbPYK inhibitor: -13.9%; AmpC inh detg: -3.1%; AmpC no deterg: 22.4µM*; Sm TGR inh: -0.7%; SARS PLpro yeast: -20.8%; RE007 growth inh: -15.3%

Results for COCCn1c(C)cc(O)c(C(c2ccc(Cl)cc2)N2CCCCC2)c1=O (stereo not given) ?
TbPYK inhibitor: -3.3%; AmpC inh detg: 2.8%; Sm TGR inh: 10µM*

How did Cn1c(=O)c(C(=O)COC(=O)c2cc(C(F)(F)F)nc3c(C(F)(F)F)cccc23)c(N)n(CC2CC2)c1=O do in these assays?
AmpC inh detg: inconclusive; AmpC no deterg: -32.2%; Sm TGR inh: -2.6%; SARS PLpro yeast: -6.8%

What do the screens show for `Cc1cccc(N2C(=O)C(CC(=O)Nc3cccc(F)c3)N(Cc3cccs3)C2=O)c1` (stereo not given)?
TbPYK inhibitor: 0.5%; AmpC inh detg: 21.6%; Sm TGR inh: 3.3%

How did COc1ccc(NC(=O)C(=S)N2CCCC2)cc1 do in these assays?
TbPYK inhibitor: 0.5%; AmpC inh detg: -6.5%; AmpC no deterg: -6.1%; Sm TGR inh: -9.4%; SARS PLpro yeast: 2.4%; RE007 growth inh: 15.8µM*

What do the screens show for `COc1ccc(C(C)=O)cc1CSc1nc2cc(C(=O)O)ccc2c(=O)n1Cc1ccccc1`?
TbPYK inhibitor: -0.2%; AmpC inh detg: -11.8%; AmpC no deterg: -46.6%; Sm TGR inh: 22.4µM*; SARS PLpro yeast: 14.6%; RE007 growth inh: 15.0%

What do the screens show for `CC(=O)Oc1cccc(N2C(=O)C3C(C2=O)C2C=CC3C23CC3)c1` (stereo not given)?
TbPYK inhibitor: -24.8%; AmpC inh detg: inconclusive; AmpC no deterg: -3.5%; Sm TGR inh: 39.8µM*; SARS PLpro yeast: -1.2%; RE007 growth inh: -0.9%

Results for CC(=O)N1CCCC1c1nc2ccccc2n1Cc1ccccc1Cl (stereo not given) ?
TbPYK inhibitor: -5.1%; AmpC inh detg: -1.4%; Sm TGR inh: -4.9%

Results for CN(C)CCCN1c2ccccc2CCc2ccc(Cl)cc21 ?
TbPYK inhibitor: 4.5%; AmpC inh detg: 2.4%; AmpC no deterg: 116.9%; Sm TGR inh: -25.9%; SARS PLpro yeast: -12.9%; RE007 growth inh: -11.6%

How did COc1ccc(C(=O)NC(=S)Nc2ccc(N3CCN(C(C)=O)CC3)cc2)cc1[N+](=O)[O-] do in these assays?
TbPYK inhibitor: -1.5%; AmpC inh detg: 4.4%; AmpC no deterg: 45.1%; Sm TGR inh: 8.91µM*; SARS PLpro yeast: 0.2%; RE007 growth inh: 12.2%

What do the screens show for `CCOC(=O)/C=C/C(=O)Nc1cc(S(=O)(=O)Nc2ccc(OC)cc2)ccc1N1CCOCC1`?
TbPYK inhibitor: -13.0%; AmpC inh detg: -9.5%; AmpC no deterg: -8.7%; Sm TGR inh: 31.6µM*; SARS PLpro yeast: 0.6%; RE007 growth inh: -4.3%

How did O=[N+]([O-])c1c(Nc2ccccc2O)cc(Cl)c2nonc12 do in these assays?
TbPYK inhibitor: -12.9%; AmpC inh detg: -16.5%; AmpC no deterg: 31.6µM*; Sm TGR inh: 0.631µM*; SARS PLpro yeast: -16.3%; RE007 growth inh: -22.5%

How did O=C1CSC(=S)N1/N=C/c1ccc2c(c1)OCCO2 do in these assays?
TbPYK inhibitor: -8.5%; AmpC inh detg: -15.0%; AmpC no deterg: -28.4%; Sm TGR inh: 7.08µM*; SARS PLpro yeast: -0.3%; RE007 growth inh: 5.0%

What do the screens show for `S=C1CSc2ccccc2N1`?
TbPYK inhibitor: -7.1%; AmpC inh detg: -4.2%; AmpC no deterg: -24.0%; Sm TGR inh: 4.1%; SARS PLpro yeast: -1.3%; RE007 growth inh: -2.0%
